This is an account of results in PubChem BioAssay.

The structures appear in SMILES notation. Values joined by “and” are separate entries in the source; they are usually repeats but may differ in a detail not shown here. Equal entries are not always repeated. Active and inactive are the calls of the source. Unless noted, no rule for the calls is given here.

A word on the inhibition: it is the change of the read-out against control, counted positive when it falls. A word on the remaining activity: it is the signal under treatment as a percentage of the control signal.

The test system of test [1] is Hepatitis C virus NS3 helicase. As to the kind of experiment: blockers of NS3h binding to ssDNA – biochemical, fluorescence polarization, LOPAC1280 library, primary screen (AID 687035; in the data active = inhibition above about 37%). The note with it: Purified HCV NS3 helicase, Cy5-dT15 ssDNA binding fluorescence polarization; stronger effect = higher value; concentration not given here. A general note: Fluorescence polarisation rises when a labelled molecule tumbles more slowly, as on binding a larger partner.

Test [2] can be described thus: compounds altering Cy5-DNA-NS3h complex signal – biochemical, LOPAC1280, artefact control for HCV NS3 helicase inhibitor project (AID 687037). The settings on record: Cy5-DNA-NS3h complex fluorescence interference counterscreen. (In general: A counterscreen serves to expose hits that act by an unwanted route or on another target.)
Test [3] deals with Aerobactin synthetase IucA (Klebsiella pneumoniae). Nature of the test: inhibition of K. pneumoniae IucA enzyme – biochemical, Tocris library, absorbance (AID 1345561).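 Also: 100% = enzyme without compound and 0% = no enzyme.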 The settings on record: purified IucA enzyme assay, absorbance (OD) read-out; stronger effect = lower value;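 tested at 8 µM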.
Test [4] can be described thus: viability loss with induced miR-34 in A549 – imaging, A549 dox-inducible miR-34, nuclei and caspase counts, primary screen (AID 1347080;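 active = compounds whose cell count with miR-34 switched on is under 0.7 times the count with it off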). The note with it: A549 miR-34 inducible, Hoechst nuclei count, 48 h.
The nature of test [5]: blockers of cellular phospholipid synthesis – cell-based, LOPAC library, screen 4, primary screen (AID 1347384). The note with it: animal cells, phospholipid biosynthesis inhibition screen; at 10 µM.
Test [6] is described as follows: galactose survival enhancers in mitochondrial complex I cybrids – cell-based, galactose medium, ATP luminescence, primary screen (AID 1645843;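 active = z-score of at least 1.8 in each of two replicates, scored against plate mean and spread of sample wells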;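 also: positive z means more ATP and so rescue of galactose-driven cybrid death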). The settings on record: complex I mutant cybrid cells, 72 h, stronger effect = higher value.
Test [7] in a line: compounds altering circadian rhythm period length – cell-based, LOPAC library, luminescence reporter (AID 2774).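 Also: values are relative to mean of DMSO wells on each plate.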 The note with it: circadian reporter cells, at 7 µM, actives lie on both sides.
A short description of test [8]: chitosan synthesis blockers in C. neoformans – flow cytometry, Cibacron Brilliant Red staining (AID 1347148).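 Also: compound exposure lasted three days at 37 degrees C.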 The settings on record: Cryptococcus neoformans chitosan, stronger effect = lower value; at 10 µM unless noted. (In general: A flow cytometer gives signals particle by particle.)
[9] abbreviates: stronger effect = lower value, cell number ratio, induced over uninduced.
[10] abbreviates: measured here: relative caspase fold change +Dox/-Dox.
The mark [11] stands for this setting: measured here: total cells with miR-34 induction, stronger effect = lower value.
The mark [12] stands for this setting: measured here: total cells without miR-34 induction.

As to `CC(C)[C@@H]1CC[C@@H](C)C[C@@H]1P(=O)(c1ccccc1)c1ccccc1`, in test [1], the inhibition was 2% (inactive). Moreover, the fluorescence ratio (interference) in test [2] is 1 (inactive). In test [3], the remaining activity was 100% (inactive). In addition, the fold change is 0.961 (inactive) and 0.925 (inactive) in test [4] (setting [9]); 0.895 and 1.06 in test [4] (setting [10]). Also, the cell count in test [4] (setting [11]) is 8530 and 7980; in test [4] (setting [12]), 8880 and 8620. Further, the compound was called inactive in test [5]. Besides, the z-score in test [6] is 0.1 (inactive) and -0.24 (inactive).

As to `COc1ccc(CCCOC(Cn2ccnc2)c2ccc(OC)cc2)cc1` (stereo unspecified), the remaining activity in test [3] was 113% (inactive). Also, the fold change was 1.01 (inactive) and 1.05 (inactive) in test [4] (setting [9]); 1.53 and 0.475 and 0.778 in test [4] (setting [10]). Further, the cell count was 1590 and 4390 and 2690 in test [4] (setting [11]); 1570 and 4170 and 2650 in test [4] (setting [12]). The z-score in test [6] is -0.775 (inactive).

For the compound `CCCCCCC(=O)OC1CC(C)(C)NC(C)(C)C1`, the inhibition in test [1] is -4% (inactive). Moreover, the fluorescence ratio (interference) in test [2] was 0.9 (inactive). Further, the remaining activity in test [3] was 97.8% (inactive). In addition, the fold change in test [4] (setting [9]) was 0.999 (inactive) and 0.934 (inactive); in test [4] (setting [10]), 0.562 and 1.2. The cell count in test [4] (setting [11]) is 9880 and 8660; in test [4] (setting [12]), 9890 and 9270. Moreover, the call in test [5] was inactive. Besides, in test [6], the z-score was 0.56 (inactive) and 0.015 (inactive).

In the case of `Nc1nc2c(cnn2CCc2ccccc2)c2nc(-c3ccco3)nn12`, the inhibition in test [1] is 0% (inactive). Moreover, the fluorescence ratio (interference) in test [2] was 1 (inactive). The remaining activity in test [3] was 107% (inactive). Further, the fold change in test [4] (setting [9]) is 0.995 (inactive) and 1.05 (inactive); in test [4] (setting [10]), 1.09 and 1.04. In addition, the cell count in test [4] (setting [11]) was 10300 and 7560; in test [4] (setting [12]), 10400 and 7200. Further, in test [5], the compound was called inactive. For the same compound, in test [6], the z-score was 0.15 (inactive) and -0.35 (inactive).

For `CC[N+](CC)(CC)CC(=O)Nc1c(C)cccc1C`, the period change in test [7] is 0.065 h (inactive). In addition, in test [1], the inhibition is -2% (inactive). In addition, the fluorescence ratio (interference) in test [2] is 1 (inactive). In test [3], the remaining activity was 100% (inactive) and 106% (inactive). Also, in test [8], the fold fluorescence was 6.95 [at 145.6 µM] (inactive). For the same compound, the compound was called inactive in test [5]. Moreover, in test [6], the z-score is 0.42 (inactive) and 1.23 (inactive) and 0.065 (inactive).

On to `CCCCCCCCCCC(C)(C)C(=O)Nc1c(OC)cc(OC)cc1OC`, for which the inhibition in test [1] was -1% (inactive). Also, in test [2], the fluorescence ratio (interference) is 1 (inactive). Also, the remaining activity in test [3] is 89.7% (inactive). Besides, the fold change in test [4] (setting [9]) was 1.03 (inactive) and 0.876 (inactive); in test [4] (setting [10]) it was 2.03 and 1.56. The cell count is 8990 and 6930 in test [4] (setting [11]); 8710 and 7910 in test [4] (setting [12]). In addition, in test [5], the compound was called inactive. Moreover, the z-score in test [6] was -1.29 (inactive) and -0.7 (inactive).

`Nc1ccc(-c2nc3ccc(-c4nc5ccc(N)cc5[nH]4)cc3[nH]2)cc1`: in test [1], the inhibition is -5% (inactive). For the same compound, in test [2], the fluorescence ratio (interference) was 0.6 (active). For the same compound, the remaining activity in test [3] was 107% (inactive). Also, the fold change in test [4] (setting [9]) is 1.02 (inactive) and 0.968 (inactive); in test [4] (setting [10]) it was 0.586 and 0.928. Also, the cell count in test [4] (setting [11]) was 11200 and 10100; in test [4] (setting [12]), 10900 and 10500. Further, in test [5], the compound was called inactive. Moreover, the z-score in test [6] is 4.82 (active) and 5.54 (active).

For `c1ccc2nc(C3=NCCN3)ccc2c1`, the period change in test [7] was 0.1 h (inactive). Further, in test [1], the inhibition was 0% (inactive). Also, the fluorescence ratio (interference) in test [2] is 1 (inactive). The remaining activity in test [3] was 101% (inactive). Besides, the fold change in test [4] (setting [9]) was 1.03 (inactive) and 0.931 (inactive); in test [4] (setting [10]) it was 1.73 and 0.739. In addition, the cell count in test [4] (setting [11]) is 9970 and 8800; in test [4] (setting [12]), 9720 and 9460. Moreover, the outcome in test [5] was inactive. The z-score in test [6] was 0.695 (inactive) and 0.09 (inactive).

Take `CC(C)(C)c1ccc(/C=C/C(=O)Nc2ccc3c(c2)OCCO3)cc1`: the inhibition in test [1] was -1% (inactive). Further, the fluorescence ratio (interference) in test [2] is 1 (inactive). Moreover, the remaining activity in test [3] is 109% (inactive). Besides, the fold change is 1.15 (inactive) and 1.27 (inactive) in test [4] (setting [9]); 0.847 and 0.54 in test [4] (setting [10]). The cell count in test [4] (setting [11]) is 4930 and 3950; in test [4] (setting [12]), 4270 and 3100. The outcome in test [5] was inactive. In addition, the z-score in test [6] is -1.38 (inactive) and -0.7 (inactive).

In the case of `COC(=O)[C@H](NC(=O)c1cc(-c2ccccc2)nc2ccccc12)c1ccccc1`, the period change in test [7] was -0.11 h (inactive). For the same compound, in test [1], the inhibition was -1% (inactive). The fluorescence ratio (interference) in test [2] is 1 (inactive). Besides, in test [3], the remaining activity is 100% (inactive). The fold change in test [4] (setting [9]) is 1 (inactive) and 0.927 (inactive); in test [4] (setting [10]), 0.906 and 0.535. The cell count is 9010 and 8560 in test [4] (setting [11]); 8980 and 9240 in test [4] (setting [12]). In addition, in test [5], the result was inactive. Further, in test [6], the z-score was 0.22 (inactive) and -0.03 (inactive).

With `CC1CCN=C(N)S1` (stereo unspecified), the period change in test [7] is -0.02 h (inactive). For the same compound, in test [1], the inhibition is -2% (inactive). Besides, the fluorescence ratio (interference) in test [2] was 1 (inactive). Moreover, in test [3], the remaining activity is 103% (inactive). In addition, the fold change in test [4] (setting [9]) is 1.02 (inactive) and 0.923 (inactive); in test [4] (setting [10]), 1.68 and 0.753. Besides, the cell count in test [4] (setting [11]) is 9440 and 8650; in test [4] (setting [12]) it was 9270 and 9380. Also, the outcome in test [5] was inactive. The z-score in test [6] was 0.31 (inactive) and 1.27 (inactive).

Regarding `Cc1cccc(C(=O)NCN2CCN(c3ccccc3C#N)CC2)c1`, the period change in test [7] is 0.095 h (inactive). For the same compound, in test [1], the inhibition is -3% (inactive). For the same compound, the fluorescence ratio (interference) in test [2] was 1 (inactive). Moreover, in test [3], the remaining activity was 92.5% (inactive). For the same compound, the fold change is 0.97 (inactive) and 0.957 (inactive) in test [4] (setting [9]); 0.725 and 1.8 in test [4] (setting [10]). In addition, the cell count is 9570 and 9300 in test [4] (setting [11]); 9870 and 9720 in test [4] (setting [12]). Further, the outcome in test [5] was inactive. Moreover, the z-score in test [6] is -0.125 (inactive) and 0.395 (inactive).

For `O=C1NC(=O)c2cc(Nc3ccccc3)c(Nc3ccccc3)cc21`, the inhibition in test [1] is 0% (inactive). Besides, in test [2], the fluorescence ratio (interference) is 1 (inactive). For the same compound, the remaining activity in test [3] was 123% (inactive). In addition, the fold change in test [4] (setting [9]) was 1.14 (inactive) and 0.996 (inactive); in test [4] (setting [10]), 1.65 and 1.45. The cell count in test [4] (setting [11]) is 3180 and 3240; in test [4] (setting [12]), 2790 and 3260. The compound was classed as inactive in test [5]. Also, in test [6], the z-score was -1.08 (inactive) and -0.55 (inactive).
